The source of these data is PubChem BioAssay (NCI).

Structures are written as SMILES. The panel holds about 83,000 compounds, 20% with a hit somewhere; the sample as a whole holds those more often.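 Results are percent growth after 48 hours of single-concentration exposure. 100 means growth as in untreated cells, lower positive values show inhibition; negative values down to -100 show cell death.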 A number with no mark means an inactive call. Active and inactive are the calls of the source. Rule for the calls: active = growth percent below 10; inactive = the rest.

One experiment has as its system PC-3 prostate. Briefly: NCI-60 one-dose screen, 48 h (100 = growth as untreated, 0 = no growth, -100 = all killed). The conditions noted are these: 10 µM.
For `O=C(Nc1ccc(OCC(=O)c2ccc(Cl)cc2)cc1)Nc1ccc(Cl)c(C(F)(F)F)c1`, the growth was 7.67% (active). On to `Cc1ccc2sc3c(c2c1)Oc1nc[nH]c(=O)c1C3c1cccc(F)c1` (centres undefined), for which the growth was 85.7%. Turning to `Cc1cc(N=C2NC(=O)/C(=C/c3cc(C(C)(C)C)c(O)c(C(C)(C)C)c3)S2)n[nH]1`, the growth was 10.7%. The same measure, in the same setting: for `COc1ccc(C2c3sc4ccc(C)cc4c3Oc3nc[nH]c(=O)c32)cc1` (centres undefined) the value was 74.9%; for `COc1cccc(C(=O)CSc2nc(-c3ccc(OCc4ccccc4)c(OC)c3)c(C#N)c(=O)[nH]2)c1`, 103%; for `Cc1ccc(COc2ccc(NC(=O)Nc3ccc(Cl)c(C(F)(F)F)c3)cc2)cc1`, 38.4%.

Regarding `CC(C)(C)c1cc(/C=C2\S/C(=N/c3ncn[nH]3)NC2=O)cc(C(C)(C)C)c1O`, the growth is 12.2%.

As for `Cn1cc(/C=C(/SS/C(=C/c2cn(C)c3cccc(C(=O)O)c23)C(=O)O)C(=O)O)c2c(C(=O)O)cccc21`, the growth was 97.2%. Still for that read-out and setting: for `COc1ccc(C(=O)COc2ccc(NC(=O)Nc3ccccc3)cc2)cc1` the value was 83.1%. With `CCn1c(SCC(=O)Nc2ccc(-c3nc4ccccc4[nH]3)cc2)nc2ccccc2c1=O`, the growth is -80.6% (active). Same read-out and setting: the same measure for `O=C(Nc1ccc(OCc2ccc(F)cc2)cc1)Nc1ccc(Cl)c(C(F)(F)F)c1`: -1.21% (active); for `O=C(CC(=O)Nc1ccc(Oc2ncnc3scc(Nc4n[nH]c(=S)s4)c23)cc1)Nc1ccc(Br)cc1`: 99.9%. For `COc1ccc(C(=O)COc2ccc(NC(=O)Nc3ccc(Cl)c(C(F)(F)F)c3)cc2)cc1`, the growth was 8.96% (active). Regarding `O=C(Nc1ccc(Oc2ncnc3scc(Nc4n[nH]c(=S)s4)c23)cc1)C1(C(=O)Nc2cccc(C(F)(F)F)c2)CC1`, the growth is 103%. With `O=C1NC(=S)S/C1=C\c1cn(-c2ccccc2)nc1-c1ccc([N+](=O)[O-])cc1`, the growth is 11.2%. Regarding `O=C(CSc1nc2ccccc2c(=O)n1-c1ccc(Cl)cc1)Nc1ccc(-c2nc3ccc([N+](=O)[O-])cc3[nH]2)cc1`, the growth was -14.9% (active).

For a further experiment, the system named is SK-MEL-5 melanoma. The experiment is described as above. To be noted: 10 µM.
Regarding `COc1ccc(C2c3sc4ccc(C)cc4c3Oc3nc(N)nc(N)c32)cc1` (centres undefined), the growth is 92.9%.

Consider `Cc1cc(N=C2NC(=O)S/C2=C\c2ccc(F)cc2)n[nH]1`, for which the growth was 16.5%. Take `Cn1cc(-c2nnc(N)nc2-c2c[nH]c3ccccc23)c2cc(Br)cnc21`: the growth is -72.8% (active).

As for `O=C(CC(=O)Nc1ccc(Oc2ncnc3scc(Nc4n[nH]c(=S)s4)c23)cc1)Nc1ccc(Cl)cc1`, the growth was 89%. On to `O=C1NC2C=CC=CC2/C1=C1/SC(=S)N(C2CC(=O)N(c3ccc(Br)cc3)C2=O)C1=O` (centres undefined), for which the growth is 100%.

Regarding `CC1(C)CC(=O)C2=C(C1)N(Cc1ccc(C(=O)O)cc1)C1=C(C(=O)CC(C)(C)C1)C2c1ccc(Cl)cc1`, the growth was 99.9%. With `Cc1ccc2c(c1)C(=O)/C(=C/c1ccc([N+](=O)[O-])cc1)S2`, the growth was 95.1%. For the compound `O=C(Nc1ccc(OCc2ccc(Cl)cc2)cc1)Nc1ccc(Cl)c(C(F)(F)F)c1`, the growth is -81.4% (active).

Consider `Cn1cc(-c2nc(N)nnc2-c2c[nH]c3ccccc23)c2cc(Br)cnc21`, for which the growth was -81.3% (active). Regarding `O=C(CSc1nc2ccccc2c(=O)n1-c1ccc(Cl)cc1)Nc1ccc(-c2nc3ccccc3[nH]2)cc1`, the growth is 47.7%.

For the compound `Cc1ccc2c(c1)C(=O)/C(=C/c1c[nH]c3ccccc13)S2`, the growth is 59%. `COc1cc(C2CC(c3ccc(Oc4ccc(Cl)cc4)cc3)=NN2c2nc(-c3ccc(Cl)cc3)c(C#N)c(N3CCOCC3)n2)cc(OC)c1OC` (centres undefined): the growth is 97.8%.

For `O=C(Nc1ccc(OCC(=O)c2ccc(Cl)cc2)cc1)Nc1ccc(Cl)c(C(F)(F)F)c1`, the growth was 53.8%.

Take `Cc1ccc2sc3c(c2c1)Oc1nc[nH]c(=O)c1C3c1cccc(F)c1` (centres undefined): the growth is 96.4%. As to `Cc1cc(N=C2NC(=O)/C(=C/c3cc(C(C)(C)C)c(O)c(C(C)(C)C)c3)S2)n[nH]1`, the growth is -72.8% (active).

For the compound `COc1ccc(C2c3sc4ccc(C)cc4c3Oc3nc[nH]c(=O)c32)cc1` (centres undefined), the growth was 88.8%. For the compound `COc1cccc(C(=O)CSc2nc(-c3ccc(OCc4ccccc4)c(OC)c3)c(C#N)c(=O)[nH]2)c1`, the growth was 98.5%. On to `Cc1ccc(COc2ccc(NC(=O)Nc3ccc(Cl)c(C(F)(F)F)c3)cc2)cc1`, for which the growth is 79.9%.
